The values below come from the supplement of paper PMC6555819.

For one test, the system named is FXR:RXRa (NR concentration 270 nM, RXRa partner concentration 90 nM). Put plainly: PBM binding z-score (relative to random genomic background probes); higher = stronger binding; sequences stand for … in GC…GCGATTGACAGCGTAGAATGAAGG
In outline: (§1)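 Scanned fluorescence from custom Agilent 4×180K protein-binding microarrays was regression-normalized. Binding z-scores use random background probes as reference. Ligand-free nuclear receptor dimers were incubated on the arrays for 1 h and detected with antibodies against each partner (one per run).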
Turning to AATACAGGGTCATCGTAGGCCAGAGAACGCACAG, the PBM binding z-score worked out at 7.44.
CCGACTGGGGCATAAGGTTACGATAAGCCAGCCC yielded a PBM binding z-score of 0.452.
The same measure, in the same setting: next, CGTCCAAGGTCAGAGAGGTAAGTGAATGCCGAGT: 4.98; TCGAGTAGGTTACCAATGGGGCGTTCAGCTTTCT: -0.0945; CCTCCTGGGCCAAAGGTCATTGATTCCAATGCTC: 4.65.
The same measure, in the same setting: in the case of GCGACTGGGGCATCAGGAGGTTACCATAACTTAA it was 0.0636.
On to CCTATTAGTTGACCATAAGGGCAACGGAAGCTCG, for which the PBM binding z-score was 0.826.
The same measure, in the same setting: in the case of CAAACTAGGTCAACGGAAGGTCAAAGTCCGCATG it was 6.1; in that of ACTATTAGTTGAGACGCGGGCAACCGATAGGTTG, -0.0666; in that of ACTAGTTAGTCAGCTGAGGTCACACACAATTCGG, 2.63.
Sequence ATCGAAAGGTCGAAGGTGAATATACCCACCCGAA came in with a PBM binding z-score of 5.04.
On to ATATCTAGGTTAGCTGGGGTCATTCAGACTAGGC, for which the PBM binding z-score turned out to be 4.62.
On the same count and under the same terms, next, TCTTGTAGATCAAGCAGGTTAAGAAGGCCTGAGT: 0.0541; CCAGACAGGTTAAAGGTAACTCAGTCTGGTACGC: 1.95; TCTTGTAGATCAAAGGTTAAGTAAGCCGAAGCCT: 2.04.
Still for that read-out and setting: next, TCTGCAAGGTCAGTTGGTCAGCTAACGAGCTGCC: 4.25; TTACCAAGGTGAAGGTCGCTGATCCCTCTGTAGA: 1.1; ACTTACGGGGCAACGAGGTTATAGCACGCGTATA: 0.934.
As to TCTGCTAGGTCAACGATGGTCAGCCAATCTGCTA, the PBM binding z-score is 3.5.
On the same count and under the same terms, next, ATCTCTACGTAACCAAGTTCAGTGAATGCCGAAC: 0.0268; GCTATTAGTTGAAAGGGCATCCGAATGATTCTCG: 0.204.
In turn, CGAACTAGGTCGTTGACAGGACAGTGAATAGTAA returned a PBM binding z-score of 0.598.
Take TCATATAGGTAACAGGTGAAAGTCGGTGTGGTAA: the PBM binding z-score stood at 0.983.
AGAATGAGGTTACCAAAGATCAGGGACACGCTTG came in with a PBM binding z-score of 2.25.
The sequence CGAACTAGGTCAAGGACAGTGCATCTCCGCACGC gave a PBM binding z-score of 3.37.
The same measure, in the same setting: in the case of CCTACTGGGCCATCTGGTCATTGATATCAACGTT it was -0.161; in that of CGTCCAAGGTCAAAGGAGGTCAGTGAAGACAGAT, 7.79.
As to ACTAGCAGGCCAAGTTTGGGTGACTCAAACAAAG, the PBM binding z-score was -0.397.
Take CAAACTAGGTCACCGGAAGGTCAAAATCCGCATG: the PBM binding z-score amounted to 5.79.
CCTGCTAGGTCAATGGTCAACTAAAGCAGCTCGC: the PBM binding z-score came out at 3.09.
The same measure, in the same setting: next, CCAGACAGGTGAGAAGGTATCTCAGCCTCGATTA: -0.148; TCTAGCAAGCCAGAGGGTCACTCAAGAGGTACGG: 0.763; CGTCCAAGGTCAGAGAGCTCAGTGAATGCCGAGT: 4.73.
Take CGTCCAAGGTCAAGGTCAGCGAAAGAGACTCGAA: the PBM binding z-score turned out to be 7.53.
As to CCTACTCGGCCATTCAGAGGTCATTGATCATATG, the PBM binding z-score was determined as 3.34.
Still for that read-out and setting: next, TCGAATAGGTTACCAATGGGGCATTCAGCTTTCT: 0.65; ATCGAGAGGTCGAAGGTGAGTATACCCACCCGAA: 3.03; CCTTGCAGGCCAGGGTCACTCAAGCATTTCGCTT: 2.3.
The same measure, in the same setting: next, TCGCGTAGGTTAGTCGGGGCATTCAGCCAACATA: 0.0922; AGGATGAGGTTACCAAAGATCAGGGAAACGCTTG: 1.74.

A further test concerns LXRa:RXRa (NR concentration 270 nM, RXRa partner concentration 90 nM). Described as above. In outline: as §1
The sequence AATACAGGGTCATCGTAGGCCAGAGAACGCACAG yielded a PBM binding z-score of 6.64.
The same measure, in the same setting: in the case of CCGACTGGGGCATAAGGTTACGATAAGCCAGCCC it was 0.99; in that of CGTCCAAGGTCAGAGAGGTAAGTGAATGCCGAGT, 3.18.
Still for that read-out and setting: in the case of TCGAGTAGGTTACCAATGGGGCGTTCAGCTTTCT it was 0.41.
Sequence CCTCCTGGGCCAAAGGTCATTGATTCCAATGCTC came in with a PBM binding z-score of 5.11.
Turning to GCGACTGGGGCATCAGGAGGTTACCATAACTTAA, the PBM binding z-score is 0.325.
With CCTATTAGTTGACCATAAGGGCAACGGAAGCTCG, the PBM binding z-score turned out to be 0.337.
The sequence CAAACTAGGTCAACGGAAGGTCAAAGTCCGCATG returned a PBM binding z-score of 5.99.
Same read-out and setting: in the case of ACTATTAGTTGAGACGCGGGCAACCGATAGGTTG it was -0.0998; in that of ACTAGTTAGTCAGCTGAGGTCACACACAATTCGG, 3.5.
For the sequence ATCGAAAGGTCGAAGGTGAATATACCCACCCGAA, the PBM binding z-score was 4.06.
On the same count and under the same terms, in the case of ATATCTAGGTTAGCTGGGGTCATTCAGACTAGGC it was 5.44; in that of TCTTGTAGATCAAGCAGGTTAAGAAGGCCTGAGT, 0.0936; in that of CCAGACAGGTTAAAGGTAACTCAGTCTGGTACGC, 1.84.
The same measure, in the same setting: next, TCTTGTAGATCAAAGGTTAAGTAAGCCGAAGCCT: 2.34; TCTGCAAGGTCAGTTGGTCAGCTAACGAGCTGCC: 2.88.
Same read-out and setting: next, TTACCAAGGTGAAGGTCGCTGATCCCTCTGTAGA: 0.984; ACTTACGGGGCAACGAGGTTATAGCACGCGTATA: 0.688.
In the case of TCTGCTAGGTCAACGATGGTCAGCCAATCTGCTA, the PBM binding z-score came to 2.9.
Same read-out and setting: in the case of ATCTCTACGTAACCAAGTTCAGTGAATGCCGAAC it was 0.0264; in that of GCTATTAGTTGAAAGGGCATCCGAATGATTCTCG, 0.581.
Still for that read-out and setting: in the case of CGAACTAGGTCGTTGACAGGACAGTGAATAGTAA it was 0.178; in that of TCATATAGGTAACAGGTGAAAGTCGGTGTGGTAA, 1.
Still for that read-out and setting: in the case of AGAATGAGGTTACCAAAGATCAGGGACACGCTTG it was 6.38.
In the case of CGAACTAGGTCAAGGACAGTGCATCTCCGCACGC, the PBM binding z-score stood at 2.49.
Same read-out and setting: in the case of CCTACTGGGCCATCTGGTCATTGATATCAACGTT it was -0.364; in that of CGTCCAAGGTCAAAGGAGGTCAGTGAAGACAGAT, 7.44.
In turn, ACTAGCAGGCCAAGTTTGGGTGACTCAAACAAAG had a PBM binding z-score of -0.73.
Turning to CAAACTAGGTCACCGGAAGGTCAAAATCCGCATG, the PBM binding z-score is 5.77.
For the sequence CCTGCTAGGTCAATGGTCAACTAAAGCAGCTCGC, the PBM binding z-score was found to be 2.16.
Take CCAGACAGGTGAGAAGGTATCTCAGCCTCGATTA: the PBM binding z-score is -0.116.
Still for that read-out and setting: next, TCTAGCAAGCCAGAGGGTCACTCAAGAGGTACGG: 0.684; CGTCCAAGGTCAGAGAGCTCAGTGAATGCCGAGT: 2.83.
Take CGTCCAAGGTCAAGGTCAGCGAAAGAGACTCGAA: the PBM binding z-score is 5.5.
Same read-out and setting: in the case of CCTACTCGGCCATTCAGAGGTCATTGATCATATG it was 4.79.
The same measure, in the same setting: in the case of TCGAATAGGTTACCAATGGGGCATTCAGCTTTCT it was 2.61; in that of ATCGAGAGGTCGAAGGTGAGTATACCCACCCGAA, 2.43.
As for CCTTGCAGGCCAGGGTCACTCAAGCATTTCGCTT, the PBM binding z-score worked out at 1.82.
For the sequence TCGCGTAGGTTAGTCGGGGCATTCAGCCAACATA, the PBM binding z-score was -0.043.
The same measure, in the same setting: next, AGGATGAGGTTACCAAAGATCAGGGAAACGCTTG: 6.04.
